Measured values reported in PubChem BioAssay (NCI).
The panel holds about 83,000 compounds, 20% with a hit somewhere; the sample as a whole holds those more often.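 Negative percent growth values reflect cell death: -40 means 40% of the cells present at the start died, and -100 means all died.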 Activity calls are given as the source filed them. Rule for the calls: active = growth percent below 10; inactive = the rest.

Experiments:
Assay in all cases: NCI-60 one-dose screen, 48 h (100 = growth as untreated, 0 = no growth, -100 = all killed)
Details in all cases: 10 µM
SR leukemia = system: SR leukemia
RPMI-8226 leukemia = system: RPMI-8226 leukemia
OVCAR-8 ovarian = system: OVCAR-8 ovarian
OVCAR-5 ovarian = system: OVCAR-5 ovarian
OVCAR-4 ovarian = system: OVCAR-4 ovarian
SK-OV-3 ovarian = system: SK-OV-3 ovarian
IGROV1 ovarian = system: IGROV1 ovarian
OVCAR-3 ovarian = system: OVCAR-3 ovarian
NCI/ADR-RES ovarian = system: NCI/ADR-RES ovarian
HS 578T breast = system: HS 578T breast

Measured: growth

CN1C(=O)C2(Nc3cc(Cl)ccc3S2)c2cc(Cl)ccc21 (stereo not drawn)
inactive: SR leukemia 70.6% | RPMI-8226 leukemia 80.4% | OVCAR-8 ovarian 97.4% | OVCAR-5 ovarian 107% | OVCAR-4 ovarian 70.3% | SK-OV-3 ovarian 96.1% | IGROV1 ovarian 102% | OVCAR-3 ovarian 95.9% | NCI/ADR-RES ovarian 93.6%

CCCCCC(=O)O[C@]1(C(C)=O)CCC2C3CCC4=CC(=O)CC[C@]4(C)C3CC[C@@]21C (stereo partly drawn)
inactive: OVCAR-8 ovarian 24.4% | OVCAR-5 ovarian 74% | OVCAR-4 ovarian 18.4% | SK-OV-3 ovarian 64.3% | IGROV1 ovarian 33.4% | HS 578T breast 54.9% | NCI/ADR-RES ovarian 12.9%
active: SR leukemia 2.49% | RPMI-8226 leukemia -12.4% | OVCAR-3 ovarian 7.34%

NS(=O)(=O)Oc1ccc2c(ccn2C(=O)C23CC4CC(CC(C4)C2)C3)c1
inactive: SR leukemia 111% | RPMI-8226 leukemia 110% | OVCAR-8 ovarian 105% | OVCAR-5 ovarian 105% | OVCAR-4 ovarian 104% | SK-OV-3 ovarian 121% | IGROV1 ovarian 110% | OVCAR-3 ovarian 117% | NCI/ADR-RES ovarian 95.5%

CC(=O)N[C@H](C(=O)N[C@@H](CCCNC(=N)N)C(=O)N[C@@H](CCCCN)C(=O)N[C@@H](CCCNC(=N)N)C(=O)N[C@]1(C)CCCCCC/C=C\CCC[C@@](C)(C(=O)N[C@@H](CCCNC(=N)N)C(=O)N[C@@H](CCC(=O)O)C(=O)N[C@@H](CC(C)C)C(=O)N[C@H](C(=O)N[C@@H](CCC(=O)O)C(N)=O)C(C)C)NC(=O)[C@H](CCC(N)=O)NC(=O)[C@H](CC(C)C)NC(=O)[C@H](CC(C)C)NC(=O)[C@H](CCCNC(=N)N)NC(=O)[C@H](CCCNC(=N)N)NC(=O)[C@H](CC(C)C)NC1=O)C(C)C
inactive: SR leukemia 15.4% | RPMI-8226 leukemia 20.9% | OVCAR-5 ovarian 38.3% | OVCAR-4 ovarian 39.6% | SK-OV-3 ovarian 53.1% | IGROV1 ovarian 58.8%
active: OVCAR-8 ovarian -15.5% | OVCAR-3 ovarian -38.9% | NCI/ADR-RES ovarian 7.03%

CC(=O)Nc1cc2c(cc1Cl)Cc1cc(Cl)ccc1-2
inactive: SR leukemia 80.1% | RPMI-8226 leukemia 111% | OVCAR-8 ovarian 88.2% | OVCAR-5 ovarian 83.7% | OVCAR-4 ovarian 83.9% | SK-OV-3 ovarian 96% | IGROV1 ovarian 72.4% | OVCAR-3 ovarian 103% | HS 578T breast 78.6% | NCI/ADR-RES ovarian 97%

S=C(NCc1ccccc1)NCc1ccccc1
inactive: SR leukemia 98.4% | RPMI-8226 leukemia 100% | OVCAR-8 ovarian 94.7% | OVCAR-5 ovarian 108% | OVCAR-4 ovarian 102% | SK-OV-3 ovarian 99.2% | IGROV1 ovarian 97.4% | OVCAR-3 ovarian 98.5% | HS 578T breast 96.1% | NCI/ADR-RES ovarian 99.5%

CC1CCCC(C(=O)O)C1C(=O)O (stereo not drawn)
inactive: SR leukemia 98.9% | RPMI-8226 leukemia 94.1% | OVCAR-8 ovarian 94.4% | OVCAR-5 ovarian 99.8% | OVCAR-4 ovarian 103% | SK-OV-3 ovarian 90.4% | IGROV1 ovarian 106% | OVCAR-3 ovarian 110% | NCI/ADR-RES ovarian 102%

COc1nc2c(c(=O)n1C)CN(c1ccccc1)C(=O)C(C)N2 (stereo not drawn)
inactive: SR leukemia 93.6% | RPMI-8226 leukemia 96% | OVCAR-8 ovarian 93.4% | OVCAR-5 ovarian 93.2% | OVCAR-4 ovarian 91.9% | SK-OV-3 ovarian 107% | IGROV1 ovarian 106% | OVCAR-3 ovarian 112% | NCI/ADR-RES ovarian 91%

O=C(CCl)Nc1ccc(Cc2ccc(NC(=O)CCl)cc2)cc1
inactive: OVCAR-4 ovarian 27% | SK-OV-3 ovarian 61.7% | HS 578T breast 35.7%
active: SR leukemia 5.61% | RPMI-8226 leukemia -32.9% | OVCAR-8 ovarian 0.481% | OVCAR-5 ovarian 9.56% | IGROV1 ovarian -45.9% | OVCAR-3 ovarian -32.8% | NCI/ADR-RES ovarian 2.83%

O=C(O)c1ccc(-n2cc(CNc3ccc(Oc4ccccc4)cc3)c(-c3ccccc3)n2)cc1
inactive: SR leukemia 38.6% | RPMI-8226 leukemia 73% | OVCAR-8 ovarian 92.3% | OVCAR-5 ovarian 98.9% | OVCAR-4 ovarian 81.4% | SK-OV-3 ovarian 112% | IGROV1 ovarian 86.4% | OVCAR-3 ovarian 86.9% | HS 578T breast 105% | NCI/ADR-RES ovarian 90.1%

COc1ccc(-c2cc(-c3ccc(Cl)cc3)nc(SCCCC(=O)NO)n2)cc1OC
active: RPMI-8226 leukemia -6.19% | OVCAR-5 ovarian 1.46% | SK-OV-3 ovarian 0.0102% | IGROV1 ovarian -1.77% | OVCAR-3 ovarian 6.86% | NCI/ADR-RES ovarian -30.6%
inactive: SR leukemia 19.7% | OVCAR-8 ovarian 13.5% | OVCAR-4 ovarian 19.1%

CN1CCN(CC(=O)Nc2cccc(-n3cc(-c4ccncc4)c(-c4ccc(Cl)c(O)c4)n3)c2)CC1
inactive: RPMI-8226 leukemia 15.9% | OVCAR-8 ovarian 57.2% | OVCAR-5 ovarian 68.2% | OVCAR-4 ovarian 59.8% | SK-OV-3 ovarian 55.9% | IGROV1 ovarian 57.5% | OVCAR-3 ovarian 12.8% | HS 578T breast 38.2% | NCI/ADR-RES ovarian 42.2%
active: SR leukemia 5.84%

S=C1N(c2ccccc2)CN(C2CCCCC2)CN1c1ccccc1
inactive: SR leukemia 102% | RPMI-8226 leukemia 103% | OVCAR-8 ovarian 75% | OVCAR-5 ovarian 104% | OVCAR-4 ovarian 96.5% | SK-OV-3 ovarian 117% | IGROV1 ovarian 95.9% | OVCAR-3 ovarian 106% | HS 578T breast 63.2% | NCI/ADR-RES ovarian 103%

COc1cc2cc(Oc3ccc(NC(=O)c4ccccc4)cc3)c(C)nc2cc1OC
inactive: SR leukemia 70.2% | RPMI-8226 leukemia 96.8% | OVCAR-8 ovarian 22.7% | OVCAR-5 ovarian 112% | OVCAR-4 ovarian 78.9% | SK-OV-3 ovarian 73.4% | IGROV1 ovarian 91.5% | OVCAR-3 ovarian 83.4% | NCI/ADR-RES ovarian 81.3%

O=C(CI)OCC(COC(=O)CI)OC(=O)CI
inactive: RPMI-8226 leukemia 50.9% | OVCAR-8 ovarian 97.9% | OVCAR-5 ovarian 104% | OVCAR-4 ovarian 64% | SK-OV-3 ovarian 119% | OVCAR-3 ovarian 72.2% | HS 578T breast 97.4% | NCI/ADR-RES ovarian 95.6%
active: SR leukemia -12.9% | IGROV1 ovarian -57.1%

CC(=O)Oc1cc(OC(C)=O)c2ccccc2c1OC(C)=O
inactive: SR leukemia 69.4% | RPMI-8226 leukemia 72.5% | OVCAR-8 ovarian 81.9% | OVCAR-5 ovarian 115% | OVCAR-4 ovarian 86% | SK-OV-3 ovarian 76.8% | IGROV1 ovarian 63.1% | OVCAR-3 ovarian 84.1% | HS 578T breast 83% | NCI/ADR-RES ovarian 88.9%

C[C@]12CC[C@@H]3c4ccc(OS(=O)(=O)O)cc4CC[C@H]3[C@@H]1CC[C@@H]2NS(=O)(=O)c1ccc(-c2ccccc2)cc1
inactive: SR leukemia 38.6% | RPMI-8226 leukemia 32.4% | OVCAR-8 ovarian 67.6% | OVCAR-5 ovarian 113% | OVCAR-4 ovarian 66.9% | SK-OV-3 ovarian 91.6% | IGROV1 ovarian 70.4% | OVCAR-3 ovarian 52.6% | HS 578T breast 89.3% | NCI/ADR-RES ovarian 58.5%

CCN(CC)c1ccc(/C=C2\SC(=O)C(Nc3nnc(-c4cccnc4SCc4ccccc4)o3)C2=O)cc1 (stereo not drawn)
inactive: SR leukemia 11.8% | RPMI-8226 leukemia 23.4% | OVCAR-8 ovarian 24.2% | OVCAR-5 ovarian 41.4% | OVCAR-4 ovarian 38.6% | SK-OV-3 ovarian 15.6% | IGROV1 ovarian 56.5% | HS 578T breast 26.6%
active: OVCAR-3 ovarian -13.5% | NCI/ADR-RES ovarian -9.88%

O=C1/C(=C/c2ccc([N+](=O)[O-])s2)Oc2cc(Cl)ccc21
active: SR leukemia 8.31% | RPMI-8226 leukemia -14.7% | OVCAR-8 ovarian -25.5% | OVCAR-4 ovarian 3.28% | IGROV1 ovarian -60.9% | OVCAR-3 ovarian -76.8% | HS 578T breast 1.22%
inactive: OVCAR-5 ovarian 53% | SK-OV-3 ovarian 88.8% | NCI/ADR-RES ovarian 24%

Cc1cc(CCNC=O)c(C)c2c1sc1ccccc12
inactive: SR leukemia 89.4% | RPMI-8226 leukemia 92.4% | OVCAR-8 ovarian 97.9% | OVCAR-5 ovarian 82.4% | OVCAR-4 ovarian 85% | SK-OV-3 ovarian 104% | IGROV1 ovarian 122% | OVCAR-3 ovarian 111% | HS 578T breast 54% | NCI/ADR-RES ovarian 97.8%

NC(=O)c1cccc(-n2ccc3cc(NC(=O)Nc4ccc(Cl)c(C(F)(F)F)c4)ccc32)n1
inactive: SR leukemia 91.1% | RPMI-8226 leukemia 70.5% | OVCAR-8 ovarian 72.1% | OVCAR-5 ovarian 93.1% | OVCAR-4 ovarian 77.6% | SK-OV-3 ovarian 94.8% | IGROV1 ovarian 74.5% | OVCAR-3 ovarian 94.7% | HS 578T breast 46.5% | NCI/ADR-RES ovarian 82%

COc1ccc2c(c1)C(=O)/C(=C/c1ncc([N+](=O)[O-])n1C)O2
active: SR leukemia 9.33% | OVCAR-8 ovarian -18.2% | OVCAR-5 ovarian 1.74% | OVCAR-4 ovarian -6.9% | SK-OV-3 ovarian -21.7% | IGROV1 ovarian -30.4% | OVCAR-3 ovarian -18% | HS 578T breast -9.93% | NCI/ADR-RES ovarian -0.383%
inactive: RPMI-8226 leukemia 105%

Cc1cc(Cl)ccc1Nc1nc(C(F)(F)F)ccc1C(=O)N/N=C/c1cccc(O)c1
inactive: RPMI-8226 leukemia 24.1% | OVCAR-8 ovarian 62.6% | OVCAR-5 ovarian 51.1% | OVCAR-4 ovarian 33.8% | SK-OV-3 ovarian 38.8% | IGROV1 ovarian 27.7% | OVCAR-3 ovarian 35.9% | NCI/ADR-RES ovarian 26.6%
active: SR leukemia -13%

CN(C)CCN(Cc1ccccc1)c1ccc2ccccc2n1
inactive: SR leukemia 98.6% | RPMI-8226 leukemia 89.5% | OVCAR-8 ovarian 102% | OVCAR-5 ovarian 95% | OVCAR-4 ovarian 97.4% | SK-OV-3 ovarian 97.2% | IGROV1 ovarian 95.1% | OVCAR-3 ovarian 103% | NCI/ADR-RES ovarian 94.2%

Clc1nc2ccc(Br)cc2cc1-c1nc2ccccc2[nH]1
inactive: SR leukemia 92.3% | RPMI-8226 leukemia 70.4% | OVCAR-8 ovarian 88.2% | OVCAR-5 ovarian 108% | OVCAR-4 ovarian 65.3% | SK-OV-3 ovarian 54.8% | IGROV1 ovarian 80.1% | OVCAR-3 ovarian 95.5% | NCI/ADR-RES ovarian 92.9%

Cc1ccccc1N1C(=O)c2cc(S(N)(=O)=O)c(Cl)cc2NC1C (stereo not drawn)
inactive: SR leukemia 87.1% | RPMI-8226 leukemia 106% | OVCAR-8 ovarian 108% | OVCAR-5 ovarian 108% | OVCAR-4 ovarian 111% | SK-OV-3 ovarian 128% | IGROV1 ovarian 111% | OVCAR-3 ovarian 109% | NCI/ADR-RES ovarian 103%

CCCCCOC(=O)Nc1nc(=O)n(C2O[C@H](C)[C@@H](O)[C@H]2O)cc1F (stereo partly drawn)
inactive: SR leukemia 101% | RPMI-8226 leukemia 101% | OVCAR-8 ovarian 92.3% | OVCAR-5 ovarian 104% | OVCAR-4 ovarian 109% | SK-OV-3 ovarian 93.4% | IGROV1 ovarian 107% | OVCAR-3 ovarian 106% | HS 578T breast 104% | NCI/ADR-RES ovarian 96.4%

N#CCc1csc(Cc2ccccc2)n1
inactive: SR leukemia 98.6% | RPMI-8226 leukemia 99% | OVCAR-8 ovarian 106% | OVCAR-5 ovarian 110% | OVCAR-4 ovarian 121% | SK-OV-3 ovarian 104% | IGROV1 ovarian 108% | OVCAR-3 ovarian 106% | NCI/ADR-RES ovarian 97.3%
